G9a inh: G9a (human) methyltransferase inhibition; Q96KQ7; G9a H3K9 monomethylation, AlphaScreen, 2 h; Potency, µM (top dose mostly 102 µM), without a hit: at the highest dose activity, negative = inhibition, hits mostly inhibitors; 350,000 compounds, 8.8% hits; AID 504332; further: potency means the concentration at half of the fitted maximal effect; on the % scale 0 is the no-effect control and ±100 the full control effect; nearly all actives have a fitted effect of over 75% in size
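Quantitative HTS format: methyltransferase activity on a biotin-tagged H3K9 peptide is measured by AlphaScreen, using a rabbit anti-monomethyl-H3K9 antibody with streptavidin donor and anti-IgG acceptor beads. Final levels are 20 nM enzyme, 500 nM peptide, 20 uM SAM; 2 h RT.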
PLK1 PBD block: blocks phosphopeptide binding to human PLK1 polo-box domain. Plk1 PBD binding of FITC phosphopeptide, fluorescence polarization. P53350. 360,000 compounds, 2.8% hits. Potency, µM, for the others: max response, negative = inhibition, usual class: inhibitors; further: potency means the concentration at half of the fitted maximal effect; series mostly up to about 57 µM; on the % scale 0 is the no-effect control and ±100 the full control effect; nearly all actives have a fitted effect of over 65% in size
BAZ2B block: blocks human BAZ2B | Q9UIF8 | AlphaScreen BAZ2B-H3K14Ac peptide displacement | Potency, µM (highest dose often 114 µM), for inactives: at the top dose activity change, negative = inhibition, hits mostly inhibitors | 360,000 compounds, 4.4% hits; further: potency means the concentration at half of the fitted maximal effect; on the % scale 0 is the no-effect control and ±100 the full control effect; nearly all actives have a fitted effect of over 60% in size
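Protein-peptide AlphaScreen: BAZ2B 50 nM, b-H3K14Ac 50 nM, 1x PBS pH 7.4 + 0.01% Tween-20. Preincubation 30 min RT; cpd 30 min RT (top 110 uM); beads 20 min RT, light-protected.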
HP1b chromo inh: blocks HP1-beta chromodomain binding to methylated histone tails; P83916; AlphaScreen HP1-beta / biotin-H3K9me3 peptide binding; Potency, µM (doses to about 114 µM), without a hit: at the highest dose activity change, negative = inhibition, actives largely listed as inhibitors; 390,000 compounds, 0.56% hits; AID 540317; further: potency means the concentration at half of the fitted maximal effect; nearly all actives have a fitted effect of over 70% in size
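AlphaScreen: HP1-beta (50 nM) preformed 30 min with biotin-H3(1-18)K9me3 peptide (50 nM) in PBS pH 7.4, 0.01% Tween-20. Compound added for 30 min at RT, then streptavidin donor/nickel chelate acceptor beads (10 ug/mL) for 30 min.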
JMJD2A Tudor inh: blocks the human JMJD2A Tudor domain; O75164; AlphaScreen JMJD2A-Tudor / H3K4me3 peptide binding; Potency, µM (highest dose often 114 µM), inactives show at the top dose activity change, negative = inhibition, usual class: inhibitors; 390,000 compounds, 4.4% hits; AID 504339; further: potency means the concentration at half of the fitted maximal effect; on the % scale 0 is the no-effect control and ±100 the full control effect; nearly all actives have a fitted effect of over 50% in size
PI5P4K alpha inh: inhibitors of human PI5P4K alpha | AID 652105 | PI5P4Kalpha enzyme, ADP-Glo luminescence, 60 min; active compounds read low | 330,000 compounds, 1.2% hits | P48426 | max response, %; active means max response of -50% or lower; inconclusive means between -30% and -50%; inactive means -30% or higher; further: value at the top dose of about 77 µM; on the % scale 0 is the no-effect control and ±100 the full control effect
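Compounds were pin-transferred onto PI5P4Kalpha and substrate in HEPES pH 7.4 buffer with EGTA, CHAPS and 5% DMSO. ATP (5 microM final) started the reaction, which ran 60 minutes at room temperature before ADP-Glo detection.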
An asterisk follows results filed as active; ? = inconclusive; . = no result shown; [ ] = remark or other dose. An excerpt weighted towards active compounds, which were near 12% of everything screened. Unless noted, the call rests on the fitted dose curve; in most records, active means well fitted curve in the direction sought with a large enough effect; inconclusive means small, poorly fitted or top-dose-only effect, or another doubt; inactive means no such curve, though single readings can be large; an effect the other way counts as inactive or inconclusive.

SMILES	G9a inh	PLK1 PBD block	BAZ2B block	HP1b chromo inh	JMJD2A Tudor inh	PI5P4K alpha inh
COc1ccc(NC(=O)Cn2nnc(-c3nc(-c4ccncc4)no3)c2N)cc1OC	?	.	-15%	47%	5%	.
COc1ccc(Oc2ncc3nc(-c4ccccc4)c(=O)n(C4CC4)c3n2)cc1	3%[12.7 µM]	.	.	.	.	.
N#Cc1nc(COc2ccccc2Cl)oc1NCc1ccc(F)cc1	45µM*	-10%	?	4%	?	.
Cc1ccc(N2C(=O)CS(=O)(=O)CC2=O)cc1	32µM*	-7%	-18%	63%	-6%	-7
COc1ncc2nc(-c3cn(C)c4ccccc34)c(=O)n(C)c2n1	2%[0.501 µM]	.	.	.	.	.
CN1c2ccccc2C(C)(C)[C@]12C=Cc1cc(O)ccc1O2	?	-4%	40µM*	?	56µM*	-7
Cc1cc(C)c[n+](-c2[nH]c(=O)sc2/C=N/NC([S-])=Nc2ccccc2)c1	35µM*	?	?	?	?	2
CC(=O)Nc1cccc(C(=O)NCc2ccc3c(c2)CCN3C(=O)c2ccc(F)cc2)c1	-1%[59 µM]	.	-10%	35%	-17%	.
c1cc2c(cc1NC1CCCCCC1)OCO2	7.9µM*	-24%	40µM*	?	50µM*	-5
COC(=O)CC1=NN(c2ccc(OC)cc2)C(=O)/C1=C\c1ccc(Cl)cc1	20µM*	2.4µM*	50µM*	?	?	-14
CCC(C)C(=O)Nc1cc(Cl)ccc1C(=O)O (stereo not drawn)	-39%	-8%	-37%	-12%	-15%	-27
CC(C)(C)n1cnc2cc(NS(=O)(=O)c3ccccc3)ccc21	-39%[12.7 µM]	-6%	8%	37%	-16%	3
Cc1sc(NC(=S)NC(=O)CCc2ccccc2)c(C(N)=O)c1C	?	-11%	-8%	-5%	-13%	-3
O=C(c1cc2ccccc2o1)N1CCN(Cc2nc3ccccc3s2)CC1	.	-1%	.	.	.	2
COCCN(C(=O)Cn1c(C(F)(F)F)nc2ccccc21)c1c(N)n(Cc2ccccc2)c(=O)[nH]c1=O	8%	1%	-4%	18%	-8%	3
C=C(C(=O)Oc1ccccc1C(C)(C)C)c1ccccc1	-1%[0.501 µM]	.	172%	.	.	.
COc1cccc(CNC2CCCCCCC2)c1OC	.	-4%	?	-29%	35µM*	3
Cc1ccc(NC(=O)Cn2c(O)c(N=NS(=O)(=O)c3ccc(C)cc3)c3ccccc32)cc1	2.5µM*	27µM*	-39%	-1%	25µM*	?
CN(C(=O)c1cccc(NC(=O)Cc2cccc(NC(=O)C3CCN(C(=O)CCc4ccccc4)CC3)c2)c1)C1CC1	.	-12%	.	39%	-14%	1
O=C(NC(Cc1ccccc1)C(=O)OCC(=O)N1CCc2ccccc21)c1ccco1 (stereo not drawn)	14µM*	4%	-1%	9%	-11%	-4
COc1ccc2nc(NN=C(C)c3ccccn3)cc(C)c2c1	.	-8%	.	?	45µM*	14
Cc1ccc2onc(CC(=O)N3CCN(c4cccc(Cl)c4)CC3)c2c1	-44%[59 µM]	.	?	11%	-35%	.
N=C1/C(=C\c2ccc(OC(=O)c3ccco3)cc2)C(=O)N=C2SC=NN12	-45%	?	.	-11%	?	?
C=C1c2ccccc2NC(=O)N1c1ccc(C)cc1	8.9µM*	-28%	5%	19%	-20%	-9
COc1ccc(-c2nc(CN3CCN(C(=O)c4ccco4)CC3)c(C)o2)c(F)c1	-3%	-3%	-22%	20%	-20%	7
Cc1ccc(NC(=O)C2=CC(c3ccc(C)cc3)=NS(=O)(=O)N2C)cc1	40µM*	-3%	1%	3%	?	-4
C=CCSc1nnc(NC(=O)CSc2nc3ccccc3[nH]2)s1	1.8µM*	-16%	-8%	27%	1%	.
